The panel holds about 83,000 compounds, 20% with a hit somewhere; the sample as a whole holds those more often.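 Values shown are percent growth following 48 h exposure of cells in 96-well plates to a single concentration of compound; below 10 was considered active.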 Values without a mark were called inactive. Calls of active or inactive are those of the source.

This assay relates to M14 melanoma. The experiment in a line: NCI-60 one-dose screen, 48 h (100 = growth as untreated, 0 = no growth, -100 = all killed). The following applies: 10 µM unless noted.
For the molecule `COc1cc2[nH]c(C(=O)c3cc(OC)c(OC)c(OC)c3)c(N)c2cc1C#CC1CC1`, the growth was 22%.
Take `COc1cc2c(cc1OC)C(=O)/C(=C/c1cc(-c3ccc4c(c3)OCO4)n[nH]1)C2`: the growth is 5.68% (active).
With `NS(=O)(=O)c1ccc(CCNC(=O)/C=C/c2ccc(Cl)cc2)cc1` the figure was 99.2%; with `C/C(=N/NC(N)=S)C(=O)O`, 97.4%.
On to `Cc1ccc(-c2ccc(Nc3ccccc3)nn2)cc1S(N)(=O)=O`, for which the growth is 83.2%.
With `CCC(c1ccc(OC)cc1)C(CC)c1ccc(O)c(CN2CCCCC2)c1` (centres undefined) the figure was 44.3%.
The result for `COc1cc(-c2cc(-c3nc4ccc(F)cc4[nH]3)[nH]n2)cc(OC)c1OC` reads 21.5%; that for `COc1cccc(NC(=O)c2sc3nc4c(cc3c2N)C(=O)CCC4)c1`, 12.5%; that for `NC1(N)C=CC2=C(C=C1)C1(N)C3=C(C=CC(N)(N)C=C3)N2C2(N)C3=C(C=CC(N)(N)C=C3)N1C1=C2C=CC(N)(N)C=C1`, 94.5%.
Take `COc1ccc(-c2nc3ccccn3c2-c2nc3ccc(Cl)cc3[nH]2)cc1`: the growth was 103%.
With `O=c1c(CNc2ccc(S(=O)(=O)Nc3nccs3)cc2)coc2ccccc12` the figure was 104%.
The result for `COc1cccc(-c2nn(-c3ccccc3)cc2-c2ccnc(NCCNS(=O)(=O)c3ccc(Cl)cc3)c2)c1` reads 28.6%.
With `O=S(=O)(NCCNc1cc(-c2cn(-c3ccccc3)nc2-c2cccc(O)c2)ccn1)c1ccc(C(F)(F)F)cc1` the figure was 32.1%; with `Cc1cc(C)c(NC(=O)c2sc3nc4c(cc3c2N)CCCC4)c(C)c1`, 24.5%.
Take `C/C(=N\Nc1cc(C)c2ccccc2n1)c1ccccn1`: the growth is -81.4% (active).
Regarding `C=C1C(=O)O[C@H]2[C@H]1CC/C(Cn1cc(-c3ccc(OC)cc3)nn1)=C\CC[C@@]1(C)O[C@@H]21`, the growth is -43.9% (active).
With `COC(=O)[C@]12CC[C@@H](C)[C@H](C)[C@@H]1C1=CC[C@@H]3[C@@]4(C)C[C@@H](OC(C)=O)[C@H](OC(C)=O)[C@@](C)(COC(C)=O)[C@@H]4[C@H](O)C[C@@]3(C)[C@]1(C)CC2` the figure was 14.2%.
Take `COc1cccc(-c2nn(-c3ccccc3)cc2-c2ccnc(NCCCNS(=O)(=O)c3ccc(Cl)cc3)c2)c1`: the growth was 33.4%.
The result for `COc1ccc(-c2cc(/C=C/C(=O)c3ccc(OC)c(OC)c3)[nH]n2)cc1` reads 41.8%.
For the molecule `C#Cc1cc2c(N)c(C(=O)c3cc(OC)c(OC)c(OC)c3)[nH]c2cc1OC`, the growth was 19.9%.
With `O=S(=O)(NCCNc1cc(-c2cn(-c3ccccc3)nc2-c2cccc(O)c2)ccn1)c1ccc(F)cc1` the figure was 14.2%; with `c1ccc2[nH]c(-c3cc(-c4ccc5c(c4)OCO5)n[nH]3)nc2c1`, 45.8%; with `COc1cccc(-c2nn(-c3ccccc3)cc2-c2ccnc(NCCCNS(=O)(=O)c3cccc(F)c3)c2)c1`, 21%.
With `COc1cc(-c2cc(-c3nc4cc(Cl)c(Cl)cc4[nH]3)[nH]n2)cc(OC)c1OC` the figure was 62.3%; with `Oc1cc(/C=C/c2nc(N3CCOCC3)c3cc(Cl)c(Cl)cc3n2)cc(O)c1O`, 102%.
For `Cc1cc(Nc2ccc(F)cc2)nc(N2CCN(c3ccnc4cc(Cl)ccc34)CC2)n1`, the growth was 12.9%.
With `COc1ccc(/C=C/C(=O)NCC(C)O)cc1` (centres undefined) the figure was 101%; with `COc1ccc(-c2cc(/C=C/C(=O)c3ccc(N)cc3)[nH]n2)cc1`, 23%.
With `CSc1ccc(N(C)c2nc(C)nc3c2CCC3)cc1` the figure was 5.22% (active); with `OCCNc1nc(Nc2ccc(Cl)c(Cl)c2)nc2ccccc12`, 29.9%; with `O=C1CCN2C(=O)Nc3ccccc3C2C1` (centres undefined), 86.3%.
The result for `Cc1[c-]onc1C.Cc1[c-]onc1C.[Ag].[Ag].[NH-]S(=O)(=O)c1ccc(N=Nc2cc(N=Nc3ccc(S([NH-])(=O)=O)cc3)c3c(NC(=O)C(Cl)Cl)cccc3c2OC(=O)C(Cl)Cl)cc1` reads 103%; that for `Clc1ccc(Cn2cc(-c3nc4ccc(Br)nc4n3Cc3ccc(Cl)cc3)c3cccnc32)cc1`, 89.8%; that for `COC(=O)[C@]12CC[C@@H](C)[C@H](C)[C@@H]1C1=CC[C@@H]3[C@@]4(C)C[C@@H](OC(C)=O)[C@H](O)[C@@](C)(COC(C)=O)[C@@H]4[C@H](O)C[C@@]3(C)[C@]1(C)CC2`, -73.3% (active).

Values taken from PubChem BioAssay (NCI).
